± gives the standard deviation. Where only a bound is given, the exact number is not on record here.
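Note: 1 nM active piRISC with 0.1 nM target library at 33 °C single turnover.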

This assay deals with MILI (PIWIL2) piRISC loaded with piRNA #1 (26 nt). Briefly: pre-steady-state target cleavage rate (min^-1); guide: piRNA #1 5'p-UGAGGUAGUAGGUUGUAUAGUAUCCA; MIWI and MILI are mouse PIWI proteins and EfPiwi is from a freshwater sponge; tags in brackets are library labels; higher = faster piRNA-guided slicing of the target. The note with it: auxiliary factor: 500 nM mouse GTSF1. An outline of the steps: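 Cleave-'n-Seq measured uncleaved targets by sequencing after a transcribed, DNA-blocked target RNA library […] was mixed with 1 nM active affinity-purified piRISC holding one synthetic guide, with or without 500 nM GTSF1 partner protein, at 33 °C in HEPES–potassium acetate buffer for 0–8 or 0–960 min. Counts were normalised to depth and to weakly complementary targets, three trials were pooled, and k3 was capped at 0.0001 min^-1. A burst-and-steady-state fit gave the pre-steady-state cleavage rate.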
For GGAGACCUAUGAAUACUACCUACUUCCUCA, the “pre-steady-state target cleavage rate” value came to 0.0037 ± 0.0024.

GGAGACCUUACUAUAGAUCCUACUACCUCA: the “pre-steady-state target cleavage rate” value is 0.204 ± 0.017. The value for GGAGACCAUACUAUUGUACCUACUACCUCA was 0.0647 ± 0.009; that for GGAGACCUAUGUAUACAUCCUACAACCUCA was 0.114 ± 0.014; that for GGAGACCUUACUAAAGAACCUACUACCUCA was 0.105 ± 0.011. For the sequence GGAGACCUAUGAUAUGAACCUACUAUCUCA, the “pre-steady-state target cleavage rate” value is less than 0.0001.

As to GGAGACCAUACUAUUCAACCUACAACCUCA, the “pre-steady-state target cleavage rate” value amounted to 0.185 ± 0.021.

On to GGAGACCUAUGUUUACAUCCUACUACCUCA, for which the “pre-steady-state target cleavage rate” value was determined as 0.0197 ± 0.0031. The value for GGAGACCUAUGAUUACAACCUACUACUUCA was 0.00418 ± 0.0024; that for GGAGACGAUUCUAUACAACCUACUACGUCA was 0.0993 ± 0.0097; that for GGAGACCAAACUAUAGAACCUACUACCUCA was 0.13 ± 0.028. Turning to GGAGUGGAUACUAUACCACCUACUACCUCA, the “pre-steady-state target cleavage rate” value came out at 0.188 ± 0.012.

Take GGAGACCUAUGUAUACAACCUACUACACUCA: the “pre-steady-state target cleavage rate” value came to 0.12 ± 0.018. Next, GGAGACCUAUGAUAACAACCUACCACCUCA: 0.00342 ± 0.0032; GGAGACCUAUGUAUACAACCUACUUACCUCA: 0.0503 ± 0.0043; “GGAGACCUAUGAAUACAACGAUGAUGGAGA [g12:g18:cont:t1A]”: less than 0.0001. In the case of GGAGACCUUACUAAACAACCUACAACCUCA, the “pre-steady-state target cleavage rate” value is 0.178 ± 0.025.

Consider GGAGACCUUAGUAUACAACCUAGUACCUCA, for which the “pre-steady-state target cleavage rate” value turned out to be 0.0225 ± 0.0077. Next, GGAGACGAUACUAUAAACCUACUACCUCA: 0.0257 ± 0.0077. GGAGACCUAUGAUUACAACCUAAUACCUCA: the “pre-steady-state target cleavage rate” value was determined as 0.00387 ± 0.0022. Next, GGAGACCUUACAAAACAACCUACUACCUCA: 0.00897 ± 0.0036. Regarding GGAGACCUAUGAUAUCAACCUACAACGUCA, the “pre-steady-state target cleavage rate” value was less than 0.0001. For GGAGACCUAUGAUUACAACCUACUACCUA, the “pre-steady-state target cleavage rate” value stood at 0.00393 ± 0.0024. The value for GGAGACCUAUGUAUACAACCUCCUACCUCA was 0.0161 ± 0.0038. The value for GGAGUGGAUACUAUAGUUCCUACUACCUCA was 0.169 ± 0.0095. The value for GGAGACCUAUCAAUACAACCUACUACCACA was 0.0775 ± 0.019; that for GGAGACCUAUGAUAUGAACGUACAACCUCA was less than 0.0001; that for GGAGACCUAUGUAUACUACCUACUAGCUCA was 0.0108 ± 0.0031. Regarding GGAGACCUUACUUUACAACGUACUACCUCA, the “pre-steady-state target cleavage rate” value was 0.0199 ± 0.0047. GGAGACCUAUGUAUACAACGUACAACCUCA: the “pre-steady-state target cleavage rate” value was 0.00935 ± 0.0021. GGAGACCUAUGUUUACAACCUUCUACCUCA: the “pre-steady-state target cleavage rate” value was 0.00358 ± 0.0029. With GGAGACCUAUCUAUACAACCUUACUACCUCA, the “pre-steady-state target cleavage rate” value was 0.00278 ± 0.0026. Regarding GGAGACCUUACUUUACAAGCUACUACCUCA, the “pre-steady-state target cleavage rate” value came to 0.232 ± 0.013. Next, GGAGACCUAUGAAUACAACCUAGUACCUGA: less than 0.0001; GGAGACCUUACAAUAGAACCUACUACCUCA: 0.0823 ± 0.01; GGAGACCUUAGUAUACAACCUACUACGUCA: 0.0155 ± 0.0047. The value for GGAGACGAUACAAUAGAACCUACUACCUCA was 0.178 ± 0.014; that for GGAGACCUUUCUAUACAACCUACUACGUCA was 0.0394 ± 0.0068; that for GGAGACCUAUGUAUACUACCUACUACCACA was 0.0548 ± 0.008. The value for GGAGACCUAUGAAUACGACCUACUACCUCA was 0.00583 ± 0.0037.

The record behind these values is the supplement of paper PMC10338343.
